In one assay the target is Albumin (Bos taurus) (UniProt P02769). The experiment in a line: bovine serum albumin binders on microarray, profiling panel, artefact control for SMM control protein annotation, biochemical, small-molecule microarray, Alexa647 label, 635/667 nm fluorescence (AID 1118).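 Note: score merges 667 nm emission intensity and signal-to-noise per printed compound spot.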 Conditions: BSA-A647 binding, fluorescence 635 nm, higher = more signal.
Assay [1] can be described thus: small-molecule microarray binders of probe aXIP, primary screen, biochemical, NeuroSMM set, 635/667 nm fluorescence (AID 1119).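 Note: probe is the protein aXip251-270 applied at 1 µg/mL to compound-printed slides; binding of probe to printed compounds measured as 667 nm fluorescence plus signal to noise.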 Conditions: higher = more signal, called active from +8 up or from −8 down.
The nature of assay [2]: small-molecule binders of probe aNOTCH3, primary screen, biochemical, small-molecule microarray, 635/667 nm fluorescence (AID 1120).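 Note: probe is a biotin-tagged antibody raised against NOTCH3 rather than NOTCH3 protein; score merges spot fluorescence near 667 nm with spot signal to noise.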 The note with it: higher = more signal.
A short description of assay [3]: small-molecule binders of probe aNOTCH2, primary screen, biochemical, small-molecule microarray, 635/667 nm fluorescence (AID 1121).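 Note: score merges feature fluorescence read at 667 nm with its signal to noise.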 The note with it: higher = more signal.
Assay [4] deals with Carbonic anhydrase 2 (Homo sapiens) (UniProt P00918). Briefly: CAII small-molecule binders, profiling panel, biochemical, small-molecule microarray, Alexa647-labelled CAII (AID 1122). Conditions: CAII-A647 binding fluorescence, higher = more signal.
Assay [5] can be described thus: COS7 lysate on small-molecule microarray, probe aHis, 635 nm (AID 1123).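 Note: z-score combines 667nm fluorescence intensity with signal-to-noise per printed compound spot.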 The note with it: COS7 cell lysate, fluorescence, higher = more signal.
The nature of assay [6]: compound binding in COS7 lysate, probe aLAP1, primary screen, cell lysate, small-molecule microarray (AID 1124).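 Note: lysate comes from COS7 cells expressing LAP1 and is applied at 0.3 µg/mL; score merges spot fluorescence near 667 nm with signal-to-noise over triplicate slides.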 Conditions: probe aLAP1, fluorescence, higher = more signal.
The test system of a further assay is Sam68 (KHDRBS1). Briefly: Sam68 small-molecule binders, primary screen, biochemical, small-molecule microarray, 635 nm fluorescence (AID 1125).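 Note: score merges 667 nm channel intensity with signal to noise over triplicate slides.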 Conditions: small-molecule microarray binding, higher = more signal.
Assay [7] concerns Chordin-like protein 2 (CHRDL2). Briefly: CHRDL2 small-molecule binders, primary screen, biochemical, small-molecule microarray, 635 nm fluorescence (AID 1126).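 Note: printed compound slides probed with Chrdl2 protein at 4 µg/mL for 1 h at 4 C; score merges 667 nm emission intensity with signal to noise over three replicate slides.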 The note with it: small-molecule microarray binding, fluorescence 635 nm; higher = more signal.
The target in assay [8] is Concanavalin-A (Canavalia ensiformis) (UniProt P02866). The experiment in a line: ConA small-molecule binders, primary screen, artefact control for SMM control protein annotation, biochemical, small-molecule microarray, Alexa647 label, 635 nm (AID 1127).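 Note: z combines 667 nm emission intensity with signal-to-noise across three replicate slides.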 The note with it: ConA-A647 binding fluorescence, higher = more signal.

The values below come from PubChem BioAssay.

Activity calls are given as the source filed them.

Sequence of Concanavalin-A (Canavalia ensiformis) (P02866 whole entry, looked up): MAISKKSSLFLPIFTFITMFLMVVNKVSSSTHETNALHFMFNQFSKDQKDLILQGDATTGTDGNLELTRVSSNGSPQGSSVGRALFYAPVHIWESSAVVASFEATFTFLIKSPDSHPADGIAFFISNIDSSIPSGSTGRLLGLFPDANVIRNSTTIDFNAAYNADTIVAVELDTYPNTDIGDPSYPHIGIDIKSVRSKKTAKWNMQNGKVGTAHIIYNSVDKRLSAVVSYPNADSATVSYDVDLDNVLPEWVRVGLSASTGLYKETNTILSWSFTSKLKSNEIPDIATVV
Sequence of Albumin (Bos taurus) (P02769 whole entry, looked up): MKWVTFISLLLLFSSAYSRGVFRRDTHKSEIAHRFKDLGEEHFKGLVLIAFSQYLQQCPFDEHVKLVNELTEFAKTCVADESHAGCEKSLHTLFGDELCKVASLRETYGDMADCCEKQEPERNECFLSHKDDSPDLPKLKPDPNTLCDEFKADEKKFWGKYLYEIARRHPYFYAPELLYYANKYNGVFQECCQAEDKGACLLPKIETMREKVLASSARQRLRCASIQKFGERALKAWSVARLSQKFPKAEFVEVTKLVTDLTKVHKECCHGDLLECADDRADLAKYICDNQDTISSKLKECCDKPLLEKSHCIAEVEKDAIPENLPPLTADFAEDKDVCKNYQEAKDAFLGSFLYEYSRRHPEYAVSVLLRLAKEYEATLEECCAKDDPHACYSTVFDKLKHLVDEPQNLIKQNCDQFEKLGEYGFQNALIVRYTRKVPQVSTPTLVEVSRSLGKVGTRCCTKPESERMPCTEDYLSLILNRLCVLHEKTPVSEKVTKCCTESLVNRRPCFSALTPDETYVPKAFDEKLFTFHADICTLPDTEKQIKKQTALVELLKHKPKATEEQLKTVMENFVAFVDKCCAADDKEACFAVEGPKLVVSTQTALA

As to `CCOC(=O)[C@H](Cc1ccccc1)NC(=O)CCC1CC(OC(=O)NCc2ccc3c(c2)OCO3)CC2(CCCC(COC(=O)NCCC(C)C)O2)O1` (stereo not given in full), the composite z-score was 0.112 in the assay with Albumin (Bos taurus); 0.0252 in assay [2]; -0.0707 in [3]; 0.493 in assay [4]; 0.394 in [5]; -0.133 in assay [6]. In addition, the composite z-score in the assay on Sam68 (KHDRBS1) was determined as 0.907; in [7] it was 0.309; in assay [8], 1.11. For the same compound, in assay [1], the composite Z-score is 0.416 (inactive).
As for `C[C@H](ON=C1[C@H]2CCn3c(=O)n(-c4ccccc4)c(=O)n3[C@H]2[C@H](O)[C@@H]2O[C@H]12)c1cn([C@H](CO)Cc2ccccc2)nn1`, the composite z-score was 0.426 with Albumin (Bos taurus); -0.0788 in assay [2]; -0.0888 in [3]; 0.407 in assay [4]; 0.183 in assay [5]; 0.29 in assay [6]. For the same compound, the composite z-score was 0.168 with Sam68 (KHDRBS1), 0.388 in assay [7] and 1.06 in assay [8]. The composite Z-score in assay [1] was -0.285 (inactive).
Consider `CO[C@@H]1COC(=O)[C@H](CCSC)NC(=O)CC=C[C@@H](C)COC(=O)CCC[C@H]1C`, for which the composite z-score with Albumin (Bos taurus) is -0.978; in assay [2] it was -0.0284; in [3], -0.147; in assay [4], -0.654; in assay [5], -1.31; in assay [6], 1.01. Further, the composite z-score in the assay on Sam68 (KHDRBS1) is 0.973; in [7] it was 1.68; in assay [8] it was -1.11. Besides, in [1], the composite Z-score is 1.81 (inactive).
Take `CC(C)=CCCC(C)=CCON=C1C[C@@H](O)[C@@H](O)[C@@H]2[C@@H]3C(=O)N(C4CCCCC4)C(=O)[C@@H]3CC[C@@H]12`: the composite z-score with Albumin (Bos taurus) was 0.0108; in assay [2], -0.0048; in assay [3], -0.13; in assay [4], 0.276; in [5], -0.112; in assay [6], 0.0694. The composite z-score with Sam68 (KHDRBS1) stood at 0.493; in assay [7] it was 1.01; in assay [8], 0.124. For the same compound, the composite Z-score in assay [1] was 0.244 (inactive).
On to `O=c1n(Cc2cc3c(cc2Cl)OCO3)c(=O)n2n1CC[C@@H]1C(=NOC[C@@H](O)COCc3ccco3)[C@H]3O[C@H]3[C@@H](O)[C@@H]12`, for which the composite z-score is -0.0922 with Albumin (Bos taurus); -0.0841 in [2]; -0.0974 in assay [3]; 0.351 in assay [4]; -0.0175 in assay [5]; 0.0735 in assay [6]. In addition, the composite z-score in the assay with Sam68 (KHDRBS1) is 0.175; in assay [7], 0.57; in [8] it was 0.392. For the same compound, in assay [1], the composite Z-score was -0.263 (inactive).
In the case of `COC(=O)CC=C[C@@H](C)[C@@H](C=NO[C@@H]1O[C@H](COC(C)=O)[C@@H](OC(C)=O)[C@H](OC(C)=O)[C@H]1OC(C)=O)OC`, the composite z-score is 0.216 with Albumin (Bos taurus); 0.0303 in assay [2]; -0.0294 in assay [3]; -0.605 in [4]; -0.152 in [5]; 0.124 in assay [6]. In addition, the composite z-score was 0.702 in the assay with Sam68 (KHDRBS1), -0.0703 in assay [7] and -1.33 in assay [8]. Further, the composite Z-score in assay [1] is -0.421 (inactive).
With `CC(CCN1CCc2nc(-c3ccccc3)c(-c3ccccc3)cc2C1)=NOC[C@@H](O)[C@H]1O[C@@H]2OC(C)(C)O[C@@H]2[C@H]1O`, the composite z-score with Albumin (Bos taurus) was 0.535; in [2] it was -0.051; in assay [3], -0.0291; in [4], 0.0181; in assay [5], 1; in assay [6], 0.608. Further, the values for the composite z-score (in the assay with Sam68 (KHDRBS1); in [7]; in assay [8]) were 1.13, 0.507 and 0.696, respectively. For the same compound, the composite Z-score in assay [1] is 0.42 (inactive).
In the case of `CCOC(=O)[C@H](Cc1ccccc1)NC(=O)OC1CC(CCC2CC(CC)=NO2)OC2(CCCC(COC(=O)NCCC(C)C)O2)C1` (stereo not given in full), the composite z-score was 0.459 with Albumin (Bos taurus); -0.133 in [2]; -0.179 in assay [3]; 0.312 in [4]; 0.86 in assay [5]; -0.342 in assay [6]. The composite z-score in the assay with Sam68 (KHDRBS1) came out at 0.676; in assay [7] it was 0.139; in assay [8], 0.918. Further, the composite Z-score in [1] is 0.257 (inactive).
In the case of `C#CCCCON=C1C[C@@H](O)[C@@H](O)[C@@H]2[C@@H]3C(=O)N(CC)C(=O)[C@@H]3CC[C@@H]12`, the composite z-score in the assay with Albumin (Bos taurus) is -0.171; in assay [2] it was 0.0779; in [3], -0.108; in [4], 0.231; in assay [5], 0.248; in assay [6], -0.0523. In addition, the composite z-score in the assay with Sam68 (KHDRBS1) was 0.771; in assay [7], 0.687; in assay [8] it was 0.433. Further, the composite Z-score in [1] was -0.0844 (inactive).
As to `CCOC(=O)[C@H](CC(C)C)NC(=O)CCC1CC(OC(=O)NCCc2ccc(F)cc2)CC2(CCCC(COC(=O)NCCc3ccc(Cl)cc3)O2)O1` (stereo not given in full), the composite z-score in the assay with Albumin (Bos taurus) was 0.587; in assay [2] it was 0.163; in assay [3], -0.0495; in assay [4], 0.606; in assay [5] it was 1.61; in assay [6] it was 0.037. The composite z-score in the assay with Sam68 (KHDRBS1) was 1.03; in [7] it was 0.446; in [8], -0.485. Further, in [1], the composite Z-score is 0.133 (inactive).
Regarding `COC(=O)[C@H]1O[C@@H](c2c(OC)c(OC)c(C)c(OC)c2OC)[C@H](C)[C@@H](O)[C@H]1C`, the composite z-score was 0.354 with Albumin (Bos taurus); 0.0414 in [2]; -0.0349 in assay [3]; 0.0615 in assay [4]; 1.04 in [5]; -0.203 in assay [6]. Further, the composite z-score amounted to 1.28 with Sam68 (KHDRBS1), 0.31 in assay [7] and 0.86 in assay [8]. The composite Z-score in assay [1] was 0.0421 (inactive).
`CCOC(=O)NN=C1C[C@@H](O)[C@@H](O)[C@@H]2[C@@H]3C(=O)N(c4cccc(Oc5ccccc5)c4)C(=O)[C@@H]3CC[C@H]12`: the composite z-score was 0.52 with Albumin (Bos taurus); 0.0462 in assay [2]; -0.0753 in [3]; 0.503 in [4]; 0.858 in assay [5]; 0.0682 in assay [6]. Moreover, the composite z-score in the assay with Sam68 (KHDRBS1) came to 0.384; in assay [7], 0.399; in assay [8], 0.854. For the same compound, the composite Z-score in assay [1] is -0.238 (inactive).
In the case of `CCOC(=O)C1=NO[C@@]2(C=C(Br)C3(OCCCO3)[C@H]3O[C@H]32)C1`, the composite z-score is -1.04 with Albumin (Bos taurus); 0.0962 in [2]; -0.14 in [3]; 0.486 in assay [4]; 0.336 in [5]; -0.145 in assay [6]. Further, the composite z-score is -0.268 in the assay with Sam68 (KHDRBS1), 1.52 in assay [7] and 0.313 in [8]. In [1], the composite Z-score is 0.44 (inactive).
